Bioassay records as filed in PubChem.
Many of the other results were omitted from the sample, so hits are more common in it than they were.
RXFP1 antagonist = blocks the human relaxin receptor RXFP1; Q9HBX9; AID 1259400; activity change, negative = inhibition, % at 57.5 µM; 0.59% of 350,000 active; HEK293-RXFP1, relaxin-stimulated cAMP HTRF, 30 min; active compounds read low;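 active means activity change of -60% or lower, but not beyond a set lower limit; inconclusive means change between -60% and -40%, or beyond the set limit; inactive means change above -40%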; further: on the % scale 0 is the no-effect control and ±100 the full control effect
TCR act = T cell receptor activation. AID 504894. primary human leukocytes, anti-CD3, IL-2 HTRF, 48 h. Potency, µM (doses to about 9.22 µM), for the others: at the top dose activation of IL-2 secretion, usual class: activators. 330,000 tested, under 10 active; further: % of control where 0% means no effect
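IL-2 release read by HTRF sandwich (Eu cryptate donor, d2 acceptor, 665 nm emission) after 48 hr exposure of primary human leukocytes to compound together with anti-CD3 beads in the absence of co-stimulatory signals.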
NPSR antag = antagonists of human neuropeptide S receptor cAMP signaling; Q6W5P4; CHO-NPSR cells, cAMP TR-FRET, antagonist mode; Potency, µM (top dose mostly 38.3 µM), inactives show at the top dose activity change, negative = inhibition, most hits filed as inhibitors; 1% of 220,000 active; AID 1461; further: potency means the concentration at half of the fitted maximal effect; on the % scale 0 is the no-effect control and ±100 the full control effect; nearly all actives have a fitted effect of over 50% in size
PTHR1 agonist = agonists of human PTHR1 parathyroid hormone receptor; Q03431; Potency, µM (highest dose often 115 µM), without a hit: at the highest dose activation, most hits filed as activators; HEK293 GP2 PTHR1 cells, GloSensor cAMP luminescence, 1 h; 0.075% of 410,000 active; further: potency means the concentration at half of the fitted maximal effect; nearly all actives have a fitted effect of over 55% in size
Target sequence (Q03431 whole entry, looked up): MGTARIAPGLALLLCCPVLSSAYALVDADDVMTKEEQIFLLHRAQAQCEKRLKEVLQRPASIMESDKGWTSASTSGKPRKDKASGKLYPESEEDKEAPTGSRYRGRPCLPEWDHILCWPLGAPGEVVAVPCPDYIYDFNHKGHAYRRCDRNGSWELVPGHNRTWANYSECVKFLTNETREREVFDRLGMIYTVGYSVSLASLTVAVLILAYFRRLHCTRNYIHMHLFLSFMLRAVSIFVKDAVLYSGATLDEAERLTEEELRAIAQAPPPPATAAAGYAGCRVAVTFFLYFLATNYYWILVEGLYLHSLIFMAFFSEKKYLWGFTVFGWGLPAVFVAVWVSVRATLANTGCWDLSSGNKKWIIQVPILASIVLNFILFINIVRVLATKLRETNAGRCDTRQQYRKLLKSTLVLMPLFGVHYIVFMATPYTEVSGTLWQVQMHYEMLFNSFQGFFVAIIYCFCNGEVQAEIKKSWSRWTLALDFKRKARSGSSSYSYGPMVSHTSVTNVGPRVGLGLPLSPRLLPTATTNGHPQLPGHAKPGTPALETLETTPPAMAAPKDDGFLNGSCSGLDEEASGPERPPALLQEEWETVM
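HEK-293-derived GP2 cells expressing PTHR1 and a GloSensor cAMP reporter, 3,000/well, plated overnight, given luciferin plus IBMX (each 0.5 mM as added) for 1 h at 37 °C, then compound for 1 h at 37 °C. Luminescence was read after 15 min at room temperature.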
RXFP1 ag = RXFP1 (human) receptor agonism; Q9HBX9; HEK293T-RXFP1 cAMP TR-FRET, 30 min; response scale: percent of porcine relaxin response, buffer zero; 0.3% of 370,000 active; Potency, µM (series often up to 57.5 µM), inactives show at the highest dose activation, usual class: activators; AID 2676; further: potency means the concentration at half of the fitted maximal effect; on the % scale 0 is the no-effect control and ±100 the full control effect; nearly all actives have a fitted effect of over 60% in size
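Agonist response is measured as cAMP accumulation in an RXFP1-transfected HEK293T line under PDE4 inhibition. Values are scaled between buffer-only and 29 nM porcine relaxin, and EC50s come from standard Hill equation fits.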
TSHR antagonist = human thyrotropin receptor antagonism; P16473; TSHR-expressing cells, TSH-stimulated cAMP HTRF, 2 h; active compounds read low; activity change, negative = inhibition, % at 11.5 µM; 0.2% of 330,000 active;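 active means activity change below a set negative limit, meaning inhibition stronger than a set level, cut at about -70% in these data; inconclusive means activity change between two set negative limits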; further: on the % scale 0 is the no-effect control and ±100 the full control effect
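Antagonism was scored as loss of TSH-driven cAMP in TSHR cells, stimulated with 4nM TSH (EC80) for 2 hours at 37 deg C and detected by homogeneous HTRF competition immunoassay.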
Active calls of the source: *; i = inactive; ? = inconclusive; / = no result shown; ! = repeats disagree; [ ] = dose if it differs, or a comment. Unless noted, the call rests on the fitted dose curve; in most records, active means well fitted curve in the direction sought with a large enough effect; inconclusive means small, poorly fitted or top-dose-only effect, or another doubt; inactive means no such curve, though single readings can be large; an effect the other way counts as inactive or inconclusive.

SMILES | RXFP1 antagonist | TCR act | NPSR antag | PTHR1 agonist | RXFP1 ag | TSHR antagonist
N#CC1=C(c2ccccc2)/C(=C/c2ccccc2)OC1=O | / | 2% | 2.5µM* | -33% | 1% | -2
COc1ccc2nc(NC(=O)c3nc(S(=O)(=O)Cc4ccccc4)ncc3Cl)sc2c1 | ? | / | / | -42% | 0% | /
O=C(NC(NC(=S)Nc1ccc(Cl)cc1Cl)C(Cl)(Cl)Cl)c1cccc([N+](=O)[O-])c1 (centres undefined) | -22 | 1% | 10µM* | -46%[57.5 µM] | 6% | ?
CCCCCN(CCCOC)C(=O)C(CCC(=O)O)NC(=O)c1ccc(Cl)c(Cl)c1 (centres undefined) | -27 | / | / | / | / | /
CC1CCN(S(=O)(=O)c2ccc(NC(=O)CNC3CCCCC3)cc2)CC1 | -104* | 0% | / | i | -3% | -4
O=C(COc1ccccc1/C=C1\SC(=S)NC1=O)Nc1ccc(F)cc1 | -70* | 1%[46.1 µM] | / | -23% | / | ?
Cc1cc(C)n(C(=O)/C(C#N)=N\Nc2ccccc2[N+](=O)[O-])n1 | -12 | -3% | 1% | -5% | -1% | -12
CCOC(=O)c1ccc(CN(Cc2ccc(Cl)cc2Cl)S(=O)(=O)c2ccc(F)c(C)c2)cc1 | -12 | / | / | -32% | 4% | /
CCOc1ccc2c(c1)c(=O)c(C(=O)c1ccc(C)cc1)cn2Cc1ccccc1OC | 1 | / | / | -21% | 0% | /
O=C(CN1C(=O)/C(=C/c2ccc(F)cc2)SC1=S)NC1CCS(=O)(=O)C1 (centres undefined) | -67* | 0% | / | -1% | -3% | 17
Cc1cccc(N=C2NC(=O)/C(=C\c3cccs3)S2)c1 | -28 | -6%[46.1 µM] | -12% | -3% | 0% | 97
COc1ccccc1CNCCCCCCNCCCCCCCCNCCCCCCNCc1ccccc1OC | / | / | 13µM* | / | / | -13
CCCN(c1ccccc1F)S(=O)(=O)c1cc(-c2cc(C)no2)ccc1C | ? | / | / | -26% | -1% | /
Cc1nn(CCC(=O)O)c2nc(-c3cccnc3)cc(C(F)(F)F)c12 | -24 | 6% | -26%[46.1 µM] | 26%[57.5 µM] | 5% | -28
Brc1ccc(-c2nn3c(-c4ccco4)nnc3s2)o1 | -23 | 18% | ? | -1%[57.5 µM] | 13µM* | 20
Cc1ccccc1OCCC(=O)OCC(=O)N(C)c1c(N)n(Cc2ccccc2)c(=O)[nH]c1=O | 1 | -8% | / | i | 0% | -7
COC(=O)[C@H]1[C@H]2C[C@@H]3c4[nH]c5cc(OC)ccc5c4CCN3C[C@H]2C[C@@H](OC(=O)/C=C/c2ccc(O)c(OC)c2)[C@@H]1OC | -16 | / | / | / | / | /
COCCN1C(=O)c2[nH]nc(-c3ccccc3O)c2C1c1ccc(Cl)c(Cl)c1 (centres undefined) | -70* | / | / | i | 0% | /
NCCCC(N)CC(=O)NCC1NC(=O)C(CO)NC(=O)C(N)CNC(=O)C(C2CCN=C(N)N2)NC(=O)C(=CNC(N)=O)NC1=O (centres undefined) | -13 | / | / | / | / | /
CN(C)c1ccc(-n2cccc2/C=C/[N+](=O)[O-])cc1 | -83* | 5% | 7.9µM* | -35% | 0% | 0
COC(=O)CSc1nc2sc3c(c2c(=O)n1-c1ccccc1C)CC(C)(C)OC3 | / | / | / | -19% | 3% | /
CCCC(C(=O)O)n1c(O)c(C=C2N=c3ccccc3=N2)sc1=S (centres undefined) | -61* | 0% | -19% | -24% | -14% | -10
CCOC(=O)Cn1c(=O)n(-c2ccc(Cl)cc2)c2nc(-c3ccc(Cl)cc3)nc(C(N)=O)c21 | / | / | / | 29% | 4% | /
O=P(O)(O)OC[C@@H](O)CO | 3 | / | / | / | / | /
COc1ccc(-c2noc(N3CCC(C(=O)Nc4ccc(C)c(F)c4)CC3)n2)cc1OC | -12 | / | / | i | 3% | /
SMILES | RXFP1 antagonist | TCR act | NPSR antag | PTHR1 agonist | RXFP1 ag | TSHR antagonist
CCOc1ccc(N(CCCCO)C(=S)NC(=O)c2ccc(C)c(Br)c2)cc1 | -90* | 5% | -24% | -5% | 0% | 8
Cc1cc(C)c(Cn2c3ccccc3c3cnn(CC(=O)NCCN4CCOCC4)c(=O)c32)c(C)c1 | -64* | -1% | / | -10% | 0% | -8
CCC(=O)N1N=C(c2ccc(Cl)cc2)CC1c1ccco1 (centres undefined) | -64* | 1% | 42% | -11% | 0% | 7
COc1cc(C2c3c(-c4ccccc4O)n[nH]c3C(=O)N2CCO)ccc1OCc1ccccc1 (centres undefined) | -6 | / | / | -3% | 0% | /
CCOP1(=O)OCC2OC(n3cnc4c(N)ncnc43)C(O)C2O1 (centres undefined) | 32 | -2% | 15% | i | 10µM* | 65
Cc1ccccc1NC(=O)CSc1nc2c(c(-c3ccco3)c1C#N)CCCC2 | -13 | 10% | 10µM* | 16%[57.5 µM] | 27% | -14
COc1ccccc1-c1cc(C(F)(F)F)nc(S(C)(=O)=O)n1 | -7 | 3% | 7.9µM* | -44%[57.5 µM] | 1% | 3
CSc1ccccc1NC(=O)C(=O)c1c[nH]c2ccccc12 | -60* | -1% | -36% | -24% | 1% | -20
COc1ccc(-c2cc(OC(=O)c3ccccc3)c3c(C)oc(C)c3c(=O)c2)cc1OC | -5 | / | / | -4% | 0% | /
Nc1c(C(=O)Nc2nc3ccccc3s2)sc2nc(-c3cccs3)ccc12 | 15 | -4% | 10µM* | -93% | ? | -24
N.N.O=C(O)C1(C(=O)O)CCC1.[Pt+2] | / | / | / | / | / | -29
COc1ccc(-c2cc(C(C)=O)c(C)n2CCC(=O)Nc2cc(Cl)ccc2C)cc1 | -3 | / | / | ? | -1% | /
CCN(Cc1ccccc1)Cc1c(O)ccc2c(=O)c(-c3ccccc3Cl)c(C(F)(F)F)oc12 | -7 | / | / | -38% | 7% | /
Cc1ccc(F)cc1NC(=O)c1sc2ncn(CC(=O)N3CCN(c4ccccn4)CC3)c(=O)c2c1C | 12 | -7% | / | -13% | 16µM* | 10
CCCCCCCC/C=C/C(=O)O | -22 | / | / | / | / | /
O=C(Nc1nnc(C2=COCCO2)o1)c1ccc(Cc2ccccc2)cc1 | -65* | -4% | 17% | -9% | 0% | -8
O=C(CCCCCn1c(=S)[nH]c2ccccc2c1=O)NCc1ccc2c(c1)OCO2 | -62* | -3% | -24%[46.1 µM] | i | -4% | -18
O=C(Nc1ccc(F)cc1Cl)C1CCN(c2ncnc3c2nc2n3CCCCC2)CC1 | -7 | / | / | -39% | 4% | /
Cc1ccc(S(=O)(=O)Oc2cccc(/C=N/n3cnnc3)c2)cc1 | / | 4%[46.1 µM] | -4% | i | 0% | -8
CC(C)c1ccc(NC(=O)CSC2=Nc3ccccc3C3=NC(CCC(=O)NCc4cccs4)C(=O)N23)cc1 (centres undefined) | -1 | / | / | i | 7% | /
COc1ccc2nc(NC(=O)c3nc(S(=O)(=O)Cc4ccccc4F)ncc3Cl)sc2c1 | -83* | / | / | -59% | -1% | /
